# Reference: PubChem BioAssay (NCI)
# The panel holds about 79,000 compounds, 15% with a hit somewhere; the sample as a whole holds those more often. Values without a mark were called inactive. The source made the active and inactive calls. No stated cut-off is given here; in the data, active means growth inhibition above about 70%; inactive means the rest.
# Legend:
# [1] = NCI Yeast Anticancer Drug Screen. Data for the rad52 strain (AID 147);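 further: 0% = growth of vehicle-treated control cultures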; settings: S. cerevisiae rad52 mutant growth inhibition, stronger effect = higher value
# Method in brief: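 Read-out: growth inhibition versus vehicle-treated controls. Cells were a DNA repair-deficient yeast strain treated with compounds.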
# [2] = NCI Yeast Anticancer Drug Screen. Data for the wt1 strain (AID 149);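 further: 0% = growth of vehicle-treated wt1 cultures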; settings: S. cerevisiae wt1 strain (SPY 50644) growth inhibition, stronger effect = higher value
# Method in brief: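 wt1 yeast, compound-treated; % growth inhibition vs vehicle control.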
# [3] = NCI Yeast Anticancer Drug Screen. Data for the rad50EPP+ strain (AID 151);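 further: 0% = growth of vehicle-treated control cultures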; settings: S. cerevisiae rad50 mutant strain, stronger effect = higher value
# Method in brief: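 Growth inhibition read against vehicle controls in rad50EPP+ yeast, a strain altered in DNA damage repair, after compound exposure.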
# [4] = NCI Yeast Anticancer Drug Screen. Data for the rad50 strain (AID 155);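 further: 0% = growth of vehicle-only cultures of the same strain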; settings: S. cerevisiae rad50 strain growth inhibition, stronger effect = higher value
# Method in brief: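 Genetically altered yeast (DNA repair pathway); compound treatment; growth inhibition vs vehicle ctrl.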
# [5] = NCI Yeast Anticancer Drug Screen. Data for the mec2-1 strain (AID 157); settings: S. cerevisiae mec2-1 strain, stronger effect = higher value
# Method in brief: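 Yeast mec2-1 mutant treated with compound. Readout: growth inhibition vs vehicle controls.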
# [6] = NCI Yeast Anticancer Drug Screen. Data for the sgs1 mgt1 strain (AID 161);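 further: 0% = growth of cultures given vehicle only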; settings: S. cerevisiae sgs1 mgt1 strain, stronger effect = higher value
# Method in brief: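 Test agents were incubated with a DNA-repair-mutant yeast strain. Growth was then read and compared against vehicle-treated controls.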
# [7] = NCI Yeast Anticancer Drug Screen. Data for the CLN2oe strain (AID 163);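 further: 0% = growth of vehicle-only control cultures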; settings: S. cerevisiae CLN2oe strain, stronger effect = higher value
# Method in brief: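 Read-out: yeast growth inhibition, expressed relative to vehicle-only controls. The strain bears an engineered cell-cycle alteration.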
# [8] = NCI Yeast Anticancer Drug Screen. Data for the cln2 rad14 strain (AID 165);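 further: 0% = growth equal to vehicle treated cultures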; settings: S. cerevisiae cln2 rad14 strain, stronger effect = higher value
# Method in brief: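 cln2 rad14 yeast strain; compound exposure; growth inhibition read vs vehicle controls.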
# [9] = NCI Yeast Anticancer Drug Screen. Data for the bub3 strain (AID 167); settings: S. cerevisiae bub3 mutant strain, stronger effect = higher value
# Method in brief: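 Yeast carrying a defined mutation is treated with each compound, and growth is compared with that of vehicle-exposed cells to give inhibition.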
# [10] = NCI Yeast Anticancer Drug Screen. Data for the wt2 strain (AID 169);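 further: 0% = growth of vehicle-treated yeast cultures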; settings: S. cerevisiae wt2 strain growth inhibition, stronger effect = higher value
# Method in brief: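 Read-out: growth inhibition versus vehicle-treated control cultures after compound exposure of the yeast strain.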
# [11] = NCI Yeast Anticancer Drug Screen. Data for the mlh1 strain (AID 171);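 further: 0% = growth of vehicle-treated control cultures of the same strain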; settings: S. cerevisiae mlh1 strain growth inhibition, stronger effect = higher value
# Method in brief: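 Read-out: growth inhibition versus vehicle controls. Strain: engineered yeast with a defined DNA repair or cell cycle defect, compound-treated.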
# [12] = NCI Yeast Anticancer Drug Screen. Data for the sgs1 strain (AID 173);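 further: 0% = growth of vehicle-only control cultures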; settings: S. cerevisiae sgs1 mutant, stronger effect = higher value
# Method in brief: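 Read-out: yeast growth inhibition relative to vehicle controls, following compound exposure of a strain with a defined DNA repair/cell cycle alteration.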
# [13] = NCI Yeast Anticancer Drug Screen. Data for the mlh1 rad18 strain (AID 175); settings: S. cerevisiae mlh1 rad18 strain growth inhibition, stronger effect = higher value
# Method in brief: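 Yeast w/ defined DNA-repair lesions; compound exposure; growth vs vehicle controls → % inhibition.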
# [14] = NCI Yeast Anticancer Drug Screen. Data for the rad14 strain (AID 159);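 further: 0% = growth of vehicle-treated control cultures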; settings: S. cerevisiae rad14 strain growth inhibition, stronger effect = higher value
# Method in brief: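 Test compounds were applied to a repair-deficient yeast strain. Its growth was then compared with that of cultures given vehicle alone, and inhibition was expressed relative to those controls.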
# [15] = at 5.0 µM (retest, dose inferred, filed as 0.5)
# [16] = at 50.0 µM (retest, dose inferred, filed as 5.0)
compound,measurement,setting,value
Oc1ccccc1N=Cc1ccc(Cl)cc1,growth inhibition,[1]; at 1.2 µM,5%
same,growth inhibition,[1]; at 3.7 µM,10%
same,growth inhibition,[1]; at 11.0 µM,20%
same,growth inhibition,[1]; at 33.0 µM,29%
same,growth inhibition,[1]; at 100.0 µM,39%
same,growth inhibition,[2]; at 1.2 µM,14%
same,growth inhibition,[2]; at 3.7 µM,12%
same,growth inhibition,[2]; at 11.0 µM,10%
same,growth inhibition,[2]; at 33.0 µM,15%
same,growth inhibition,[2]; at 100.0 µM,17%
same,growth inhibition,[3]; at 1.2 µM,6%
same,growth inhibition,[3]; at 3.7 µM,21%
same,growth inhibition,[3]; at 11.0 µM,35%
same,growth inhibition,[3]; at 33.0 µM,52%
same,growth inhibition,[3]; at 100.0 µM,59%
same,growth inhibition,[4]; at 1.2 µM,9%
same,growth inhibition,[4]; at 3.7 µM,54%
same,growth inhibition,[4]; [15],16%
same,growth inhibition,[4]; at 11.0 µM,42%
same,growth inhibition,[4]; at 33.0 µM,59%
same,growth inhibition,[4]; [16],26%
same,growth inhibition,[4]; at 50.0 µM,32%
same,growth inhibition,[4]; at 100.0 µM,82% (active)
same,growth inhibition,[5]; at 1.2 µM,17%
same,growth inhibition,[5]; at 3.7 µM,16%
same,growth inhibition,[5]; [15],-23%
same,growth inhibition,[5]; at 11.0 µM,18%
same,growth inhibition,[5]; at 33.0 µM,22%
same,growth inhibition,[5]; [16],24%
same,growth inhibition,[5]; at 50.0 µM,29.1%
same,growth inhibition,[5]; at 100.0 µM,40%
same,growth inhibition,[6]; [15],20%
same,growth inhibition,[6]; [16],24%
same,growth inhibition,[6]; at 50.0 µM,25.6%
same,growth inhibition,[7]; at 1.2 µM,-4%
same,growth inhibition,[7]; at 3.7 µM,-2%
same,growth inhibition,[7]; at 11.0 µM,-1%
same,growth inhibition,[7]; at 33.0 µM,1%
same,growth inhibition,[7]; at 100.0 µM,9%
same,growth inhibition,[8]; [15],2%
same,growth inhibition,[8]; [16],14%
same,growth inhibition,[8]; at 50.0 µM,-9.8%
same,growth inhibition,[9]; at 1.2 µM,33%
same,growth inhibition,[9]; at 3.7 µM,55%
same,growth inhibition,[9]; [15],56%
same,growth inhibition,[9]; at 11.0 µM,70% (active)
same,growth inhibition,[9]; at 33.0 µM,78% (active)
same,growth inhibition,[9]; [16],73% (active)
same,growth inhibition,[9]; at 50.0 µM,71.5% (active)
same,growth inhibition,[9]; at 100.0 µM,81% (active)
same,growth inhibition,[10]; at 1.2 µM,14%
same,growth inhibition,[10]; at 3.7 µM,16%
same,growth inhibition,[10]; at 11.0 µM,4%
same,growth inhibition,[10]; at 33.0 µM,8%
same,growth inhibition,[10]; at 100.0 µM,13%
same,growth inhibition,[11]; at 1.2 µM,12%
same,growth inhibition,[11]; at 3.7 µM,10%
same,growth inhibition,[11]; at 11.0 µM,11%
same,growth inhibition,[11]; at 33.0 µM,18%
same,growth inhibition,[11]; at 100.0 µM,27%
same,growth inhibition,[12]; at 1.2 µM,17%
same,growth inhibition,[12]; at 3.7 µM,13%
same,growth inhibition,[12]; at 11.0 µM,19%
same,growth inhibition,[12]; at 33.0 µM,23%
same,growth inhibition,[12]; at 100.0 µM,29%
same,growth inhibition,[13]; [15],41%
same,growth inhibition,[13]; [16],53%
same,growth inhibition,[13]; at 50.0 µM,60.5%
Cc1ccccc1NC(=O)Cc1csc(N/N=C2\NC(=O)/C(=C/c3cccc([N+](=O)[O-])c3)S2)n1,growth inhibition,[1]; at 1.2 µM,2%
same,growth inhibition,[1]; at 3.7 µM,5%
same,growth inhibition,[1]; at 11.0 µM,13%
same,growth inhibition,[1]; at 33.0 µM,24%
same,growth inhibition,[1]; at 100.0 µM,49%
same,growth inhibition,[2]; at 1.2 µM,3%
same,growth inhibition,[2]; at 3.7 µM,6%
same,growth inhibition,[2]; at 11.0 µM,4%
same,growth inhibition,[2]; at 33.0 µM,11%
same,growth inhibition,[2]; at 100.0 µM,26%
same,growth inhibition,[3]; at 1.2 µM,4%
same,growth inhibition,[3]; at 3.7 µM,9%
same,growth inhibition,[3]; at 11.0 µM,15%
same,growth inhibition,[3]; at 33.0 µM,39%
same,growth inhibition,[3]; at 100.0 µM,51%
same,growth inhibition,[4]; at 1.2 µM,-4%
same,growth inhibition,[4]; at 3.7 µM,-11%
same,growth inhibition,[4]; [15],8%
same,growth inhibition,[4]; at 11.0 µM,-6%
same,growth inhibition,[4]; at 33.0 µM,24%
same,growth inhibition,[4]; [16],10%
same,growth inhibition,[4]; at 50.0 µM,64.1%
same,growth inhibition,[4]; at 100.0 µM,50%
same,growth inhibition,[5]; at 1.2 µM,4%
same,growth inhibition,[5]; at 3.7 µM,2%
same,growth inhibition,[5]; [15],8%
same,growth inhibition,[5]; at 11.0 µM,5%
same,growth inhibition,[5]; at 33.0 µM,12%
same,growth inhibition,[5]; [16],13%
same,growth inhibition,[5]; at 50.0 µM,32.1%
same,growth inhibition,[5]; at 100.0 µM,23%
same,growth inhibition,[14]; at 1.2 µM,4%
same,growth inhibition,[14]; at 3.7 µM,2%
same,growth inhibition,[14]; at 11.0 µM,8%
same,growth inhibition,[14]; at 33.0 µM,16%
same,growth inhibition,[14]; at 100.0 µM,22%
same,growth inhibition,[7]; at 1.2 µM,0%
same,growth inhibition,[7]; at 3.7 µM,0%
same,growth inhibition,[7]; at 11.0 µM,-4%
same,growth inhibition,[7]; at 33.0 µM,1%
same,growth inhibition,[7]; at 100.0 µM,17%
same,growth inhibition,[8]; [15],-16%
same,growth inhibition,[8]; [16],28%
same,growth inhibition,[8]; at 50.0 µM,21.6%
same,growth inhibition,[9]; at 1.2 µM,-1%
same,growth inhibition,[9]; at 3.7 µM,-1%
same,growth inhibition,[9]; [15],-25%
same,growth inhibition,[9]; at 11.0 µM,0%
same,growth inhibition,[9]; at 33.0 µM,15%
same,growth inhibition,[9]; [16],69%
same,growth inhibition,[9]; at 50.0 µM,66.2%
same,growth inhibition,[9]; at 100.0 µM,32%
same,growth inhibition,[11]; at 1.2 µM,1%
same,growth inhibition,[11]; at 3.7 µM,4%
same,growth inhibition,[11]; at 11.0 µM,6%
same,growth inhibition,[11]; at 33.0 µM,20%
same,growth inhibition,[11]; at 100.0 µM,51%
same,growth inhibition,[12]; at 1.2 µM,5%
same,growth inhibition,[12]; at 3.7 µM,6%
same,growth inhibition,[12]; at 11.0 µM,8%
